Bioassay records as filed in PubChem.
Shown are actives, neighbours in structure and some others; about 10% of the full set was active somewhere.
NS1 function inh = blocks influenza NS1 protein function. Potency, µM (top dose mostly 46.1 µM), for inactives: at the highest dose activity, positive = more growth. hit rate 0.4% among 270,000; also: potency is read from the fitted curve at half-maximal effect; actives are rising curves; nearly all actives have a fitted effect of over 50% in size
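Recovery from NS1-induced slow growth read by OD600 in budding yeast switched to galactose assay medium (pH 6.0, -URA) at 1:100 dilution. Compound 23 nl per well; the matching strain lacking NS1 serves as control.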
Pf growth 96h = P. falciparum growth inhibition at 96 hours. P. falciparum luciferase reporter growth, 96 h. Potency, µM (series often up to 28.7 µM), for the others: at the top dose activity change, negative = inhibition, actives largely listed as inhibitors. hit rate 6.9% among 320,000. AID 504834; active = well fitted inhibition curve with a large enough effect; inconclusive = small, poorly fitted or top-dose-only effect, or another doubt; inactive = no such curve, though single readings can be large or run the other way; also: potency is read from the fitted curve at half-maximal effect; % is scaled to controls: 0 for no effect and ±100 for the full control effect
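Plates of compound plus infected erythrocytes (2% hematocrit, 0.05% parasitemia final) incubate 96 hours, 37 C, 5% CO2. Detection reagent added; reduced luminescence from the parasites' luciferase reporter flags inhibition.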
Pf growth 48h = inhibits P. falciparum growth in the first generation, 48 h; P. falciparum luciferase growth in erythrocytes, 48 h; Potency, µM (top dose mostly 28.7 µM), inactives show at the highest dose activity change, negative = inhibition, actives largely listed as inhibitors; AID 504832; hit rate 5.9% among 310,000; active = well fitted inhibition curve with a large enough effect; inconclusive = small, poorly fitted or top-dose-only effect, or another doubt; inactive = no such curve, though single readings can be large or run the other way; also: potency is read from the fitted curve at half-maximal effect; % is scaled to controls: 0 for no effect and ±100 for the full control effect
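Luciferase-expressing P. falciparum in infected erythrocytes (2% hematocrit, 0.1% parasitemia final) in RPMI 1640/0.5% Albumax were exposed to compound for 48 hours at 37 C, 5% CO2; growth read as luminescence.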
SARS PLpro yeast-1 = blocks SARS-CoV papain-like protease in a yeast assay; AID 485353; S. cerevisiae expressing SARS-CoV PLpro, growth rescue; hit rate 0.19% among 330,000; Potency, µM (top dose mostly 32.9 µM), without a hit: at the top dose activity, positive = growth rescue, usual class: activators; also: potency is read from the fitted curve at half-maximal effect; 0% is about no effect; nearly all actives have a fitted effect of over 55% in size
SARS PLpro yeast-2 = Inhibits SARS-CoV PLP in yeast, hit validation. shares compounds with SARS PLpro yeast-1. yeast expressing SARS-CoV PLpro, growth phenotype rescue. calls only. hit rate 19% among 1,000. AID 652038; call rule not given here
An asterisk follows results filed as active; [ ] = dose if it differs, or a comment. Unless noted, calls follow the shape of the full dose curve.

Results for COc1ccc(CCNC(=O)CCNC(=O)c2ccc(Br)cc2)cc1OC ?
NS1 function inh: 6%; Pf growth 96h: -13%; Pf growth 48h: 1%; SARS PLpro yeast-1: inconclusive; SARS PLpro yeast-2: inactive

What do the screens show for `Oc1c(C(Nc2ccccn2)c2cccnc2)cc(Cl)c2cccnc12` (configuration not stated)?
NS1 function inh: -55%; Pf growth 96h: 90%; Pf growth 48h: 4.7µM*; SARS PLpro yeast-1: 2.5µM*; SARS PLpro yeast-2: inactive

How did C=CCN(CC=C)C(=S)NC(=O)/C=C/c1ccccc1 do in these assays?
NS1 function inh: 17%; Pf growth 96h: -23%; Pf growth 48h: -2%; SARS PLpro yeast-1: 2.8µM*; SARS PLpro yeast-2: inactive

Results for C[n+]1cn(/N=C/c2ccccc2)c2ccccc21 ?
NS1 function inh: inconclusive; Pf growth 96h: 13µM*; Pf growth 48h: inconclusive; SARS PLpro yeast-1: inconclusive; SARS PLpro yeast-2: inactive

How did CCC(C)(C)C(=O)O[C@@H]1C[C@H](C)C=C2C=C[C@H](C)[C@@H](CC[C@H]3C[C@@H](O)CC(=O)O3)[C@H]21 do in these assays?
Pf growth 96h: -25%[12.8 µM]; Pf growth 48h: -6%[12.8 µM]

Results for C=CCN1C(=O)C(C)(C)N(C(C)=O)c2ccccc21 ?
NS1 function inh: -5%; Pf growth 96h: inconclusive; Pf growth 48h: -5%; SARS PLpro yeast-1: -7%

Results for COC(=O)[C@@H]1[C@@H](C(=O)OC)C2(c3ccccc3-c3ccccc32)N(c2ccc(Cl)cc2)N1C#N ?
NS1 function inh: 17%; Pf growth 96h: inconclusive; Pf growth 48h: inconclusive; SARS PLpro yeast-1: -20%

Results for Cc1ccc(N2CN(Cc3ccco3)CNC2=S)c(C)c1 ?
NS1 function inh: 20%; Pf growth 96h: inconclusive; Pf growth 48h: inconclusive; SARS PLpro yeast-1: inconclusive; SARS PLpro yeast-2: inconclusive

Results for CCC(C)(C)n1nnnc1CN(Cc1cc2cc(OC)ccc2[nH]c1=O)C1CCCC1 ?
NS1 function inh: -32%; Pf growth 96h: 24%; Pf growth 48h: inconclusive; SARS PLpro yeast-1: 4%

How did CNC(=S)N/N=C/C1=CCC2CC1C2(C)C (configuration not stated) do in these assays?
NS1 function inh: -11%; Pf growth 96h: 4.1µM*; Pf growth 48h: 5.9µM*; SARS PLpro yeast-1: 13µM*; SARS PLpro yeast-2: active

What do the screens show for `COc1cc([N+](=O)[O-])cc(/C=N/NC(=O)C(C)Nc2cccc3ccccc23)c1O` (configuration not stated)?
NS1 function inh: 4%; Pf growth 96h: 36%; Pf growth 48h: inconclusive; SARS PLpro yeast-1: 10µM*; SARS PLpro yeast-2: inconclusive

Results for Cc1cc(C)c2c(NC(=O)CCl)nn(C)c2n1 ?
Pf growth 96h: 1.9µM*; Pf growth 48h: 3.7µM*; SARS PLpro yeast-1: 11µM*; SARS PLpro yeast-2: active

What do the screens show for `COc1cccc(C2CC(c3ccccc3)=NN2S(=O)(=O)c2ccc(C)cc2)c1OC` (configuration not stated)?
Pf growth 96h: inconclusive; Pf growth 48h: inconclusive; SARS PLpro yeast-1: -2%

How did O=C(COc1ccc(F)c(Cl)c1)N1CCN(c2ccccn2)CC1 do in these assays?
NS1 function inh: -17%; Pf growth 96h: -10%; Pf growth 48h: -8%; SARS PLpro yeast-1: inconclusive; SARS PLpro yeast-2: inactive

How did Cn1cccc1C(=S)N=P(C1CCCCC1)(N1CCOCC1)N1CCOCC1 do in these assays?
NS1 function inh: -12%; Pf growth 96h: 8.3µM*; SARS PLpro yeast-1: 2.8µM*; SARS PLpro yeast-2: inactive

Results for Cc1ccc(C)c(-n2c(-c3ccncc3)n[nH]c2=S)c1 ?
NS1 function inh: 1%; Pf growth 96h: 6%; Pf growth 48h: 5%; SARS PLpro yeast-1: 0%

What do the screens show for `CC1CCN(c2c(NCC3CCC(C(=O)NCc4ccccc4)CC3)c(=O)c2=O)CC1` (configuration not stated)?
NS1 function inh: -48%; Pf growth 96h: 18%; Pf growth 48h: 1%; SARS PLpro yeast-1: 4%

How did COC(=O)C1(S(=O)(=O)c2cc(Br)cc3c2N(C(C)=O)CC3)CC1 do in these assays?
NS1 function inh: 2%; Pf growth 96h: 77%; Pf growth 48h: 9.3µM*; SARS PLpro yeast-1: inconclusive; SARS PLpro yeast-2: inactive

What do the screens show for `CCOn1c(=O)c(-c2cc(OC)ccc2OC)[n+]([O-])c2ccccc21`?
NS1 function inh: -2%; Pf growth 96h: inconclusive; Pf growth 48h: -54%; SARS PLpro yeast-1: 0%

Results for CC(=O)N(CCc1ccccc1C)Cc1cc2cc3c(cc2[nH]c1=O)OCO3 ?
NS1 function inh: -3%; Pf growth 96h: 2%; Pf growth 48h: 2%; SARS PLpro yeast-1: 11µM*; SARS PLpro yeast-2: inactive

Results for CCc1ccc(CNC(=O)CCCn2nc(C)n3ccnc3c2=O)cc1 ?
NS1 function inh: 7%; Pf growth 96h: inconclusive; Pf growth 48h: 16%; SARS PLpro yeast-1: inconclusive; SARS PLpro yeast-2: inactive

What do the screens show for `COCCCN(Cc1ccco1)C(=O)Cn1ncc2c([nH]c3ccccc32)c1=O`?
NS1 function inh: inconclusive; Pf growth 96h: inconclusive; Pf growth 48h: inconclusive; SARS PLpro yeast-1: -1%

How did COc1ccccc1NC(=S)NNC(=O)c1cc(C)n(C)n1 do in these assays?
NS1 function inh: 0%; Pf growth 96h: 58%; SARS PLpro yeast-1: inconclusive; SARS PLpro yeast-2: inactive

Results for Cc1ccc(C(=O)O/N=C/c2ccc(N(C)C)cc2)cc1 ?
NS1 function inh: 4%; Pf growth 96h: 8%; Pf growth 48h: 119%; SARS PLpro yeast-1: 1%

How did CCCCC(=O)NNC(=S)NC(=O)CCC do in these assays?
NS1 function inh: -2%[9.22 µM]; Pf growth 96h: inconclusive; Pf growth 48h: -24%; SARS PLpro yeast-1: 16µM*; SARS PLpro yeast-2: inactive

How did CCc1cccc(CC)c1-n1c(SCC(=O)N2CCCc3ccccc32)nc(O)cc1=O do in these assays?
SARS PLpro yeast-1: 5%

Results for O=C(COC(=O)CC1CCCC1)Nc1cccc(F)c1 ?
Pf growth 96h: -3%; Pf growth 48h: 25%; SARS PLpro yeast-1: inconclusive; SARS PLpro yeast-2: inactive

What do the screens show for `Cc1ccc(C)c(S(=O)(=O)Nc2cc(SCC(=O)O)c(O)c3ccccc23)c1`?
NS1 function inh: -26%; Pf growth 96h: 21%; Pf growth 48h: inconclusive; SARS PLpro yeast-1: -22%

What do the screens show for `S=C(NCc1ccccc1)N/N=C/c1cccs1`?
NS1 function inh: 12%; Pf growth 96h: inconclusive; Pf growth 48h: 7.4µM*; SARS PLpro yeast-1: 5.6µM*; SARS PLpro yeast-2: active

What do the screens show for `O=C(NCCc1ccccc1)c1c(F)c(F)c(F)c(F)c1F`?
NS1 function inh: 3%; Pf growth 96h: -1%; Pf growth 48h: -17%; SARS PLpro yeast-1: -4%

How did Cc1cc(C(=O)NN=C2CCCCC2)c2ccccc2n1 do in these assays?
NS1 function inh: 11%; Pf growth 96h: 20%; Pf growth 48h: 8%; SARS PLpro yeast-1: 13µM*; SARS PLpro yeast-2: inactive
